Compounds without any hit were thinned out: in the full panel of roughly 79,000, 15% have a hit. A number with no mark means an inactive call. Calls of active or inactive are those of the source. No stated cut-off is given here; in the data, active means growth inhibition above about 70%; inactive means the rest.
Tests used:
[1] = NCI Yeast Anticancer Drug Screen. Data for the mec2-1 strain (AID 157); conditions: S. cerevisiae mec2-1 strain, at 50.0 µM, stronger effect = higher value
Procedure, shortened: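 Strain: mec2-1 (DNA repair/cell cycle alteration). Compound exposure, then growth measured; inhibition expressed relative to vehicle.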

[2] = NCI Yeast Anticancer Drug Screen. Data for the sgs1 mgt1 strain (AID 161);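 further: 0% = growth of cultures given vehicle only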; conditions: S. cerevisiae sgs1 mgt1 strain, at 50.0 µM, stronger effect = higher value
Procedure, shortened: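 Genetically altered yeast, compound exposure, growth inhibition relative to vehicle.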

[3] = NCI Yeast Anticancer Drug Screen. Data for the cln2 rad14 strain (AID 165);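 further: 0% = growth equal to vehicle treated cultures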; conditions: S. cerevisiae cln2 rad14 strain, at 50.0 µM, stronger effect = higher value
Procedure, shortened: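 Compounds are applied to the cln2 rad14 yeast strain, and growth is then compared with that of vehicle-treated cultures to give inhibition.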

[4] = NCI Yeast Anticancer Drug Screen. Data for the bub3 strain (AID 167); conditions: S. cerevisiae bub3 mutant strain, at 50.0 µM, stronger effect = higher value
Procedure, shortened: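 Screening used yeast with an engineered genetic alteration affecting cell cycle control. Compound-exposed cultures were compared with vehicle cultures, and reduced growth was taken as inhibition.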

[5] = NCI Yeast Anticancer Drug Screen. Data for the mlh1 rad18 strain (AID 175); conditions: S. cerevisiae mlh1 rad18 strain growth inhibition; at 50.0 µM; stronger effect = higher value
Procedure, shortened: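 Read-out is yeast growth inhibition, calculated against vehicle-only controls. The compound was applied to a strain engineered with DNA damage repair alterations.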

Compound: COC(=O)CC1C(OC)OC23CCC1C2(C)CCC1C3CCC2CC(OC(C)=O)CCC21C (stereo not given)
- growth inhibition [1]: 3%
- growth inhibition [2]: 13.8%
- growth inhibition [3]: -30.2%
- growth inhibition [4]: -1.7%
- growth inhibition [5]: 8.5%

Compound: COc1csn[n+]1-c1ccc(C)cc1
- growth inhibition [1]: 3.65%
- growth inhibition [2]: 9.45%
- growth inhibition [3]: 7.5%
- growth inhibition [4]: 14.8%
- growth inhibition [5]: 9.65%

Compound: COc1ccc(C2OCC(COC(C)=O)O2)cc1OC (stereo not given)
- growth inhibition [1]: 6.4%
- growth inhibition [2]: 1.2%
- growth inhibition [3]: -17.9%
- growth inhibition [4]: 26.5%
- growth inhibition [5]: 10.4%

Compound: c1cc(CSSCc2ccncc2)ccn1
- growth inhibition [1]: 3.15%
- growth inhibition [2]: -19.1%
- growth inhibition [3]: -13.2%
- growth inhibition [4]: -27.6%
- growth inhibition [5]: 4.75%

Compound: NC(=O)N/N=C/c1cccc2ccccc12
- growth inhibition [1]: 9.05%
- growth inhibition [2]: -8.8%
- growth inhibition [3]: 6.35%
- growth inhibition [4]: 4.05%
- growth inhibition [5]: -0.7%

Compound: c1ccc(NCNC2Nc3ccccc3N2)cc1
- growth inhibition [1]: -13.2%
- growth inhibition [2]: 12.3%
- growth inhibition [3]: -3.35%
- growth inhibition [4]: -20.6%
- growth inhibition [5]: 11.6%

Compound: COc1ccc(N2NC(c3ccccc3)(c3ccccc3)C(C)C2=O)cc1 (stereo not given)
- growth inhibition [1]: 17.1%
- growth inhibition [2]: 40.4%
- growth inhibition [3]: 5.2%
- growth inhibition [4]: 51.2%
- growth inhibition [5]: 40.1%

Compound: Cc1ccc(N=Nc2ccc(C)cc2NC(=O)Nc2cc([N+](=O)[O-])ccc2F)cc1
- growth inhibition [1]: -16.1%
- growth inhibition [2]: -4.6%
- growth inhibition [3]: -5.9%
- growth inhibition [4]: -4.3%
- growth inhibition [5]: -5.4%

Compound: NC(=O)c1cn(C2OC(CO)C(O)C2O)c(=O)[nH]c1=O (stereo not given)
- growth inhibition [1]: -8.8%
- growth inhibition [2]: -0.1%
- growth inhibition [3]: 18.8%
- growth inhibition [4]: -12.7%
- growth inhibition [5]: -5.25%

Compound: O=C(O)C1CC=CCC1C(=O)Nc1cccc(O)c1 (stereo not given)
- growth inhibition [1]: -30.8%
- growth inhibition [2]: -51.7%
- growth inhibition [3]: 38.5%
- growth inhibition [4]: -40%
- growth inhibition [5]: 6.25%

Compound: c1ccc(Cc2nnc3n2CCC(c2ccccc2)S3)cc1 (stereo not given)
- growth inhibition [1]: 1.3%
- growth inhibition [2]: -10.9%
- growth inhibition [3]: 2.4%
- growth inhibition [4]: 5.05%
- growth inhibition [5]: -0.25%

Compound: O=C1CCN2CCC(=O)c3c2c(cc2ccccc32)N1
- growth inhibition [1]: -15.8%
- growth inhibition [2]: -4.45%
- growth inhibition [3]: 10.3%
- growth inhibition [4]: -12.7%
- growth inhibition [5]: -12.6%

Compound: COc1ccc(Cc2cc3c(cc2OCC(=O)Nc2ccccn2)OCO3)cc1
- growth inhibition [1]: -1.95%
- growth inhibition [2]: 6.25%
- growth inhibition [3]: 19.3%
- growth inhibition [4]: -3%
- growth inhibition [5]: 8.1%

Compound: CCCc1ccc(N=Nc2ccc(C(=O)O)cc2)cc1
- growth inhibition [1]: -3.4%
- growth inhibition [2]: -2.9%
- growth inhibition [3]: -11.9%
- growth inhibition [4]: -11.9%
- growth inhibition [5]: 0.7%

Compound: CCCc1nc2ccccc2c(=O)n1/N=C/c1ccc(Cl)cc1
- growth inhibition [1]: 7.3%
- growth inhibition [2]: -0.4%
- growth inhibition [3]: 5.7%
- growth inhibition [4]: 0.9%
- growth inhibition [5]: 7.95%

Compound: Cc1ccc(S(=O)(=O)ON/N=c2\ccn(C)c3ccccc23)cc1
- growth inhibition [1]: 12.6%
- growth inhibition [2]: 19.1%
- growth inhibition [3]: -4.85%
- growth inhibition [4]: 8.05%
- growth inhibition [5]: 16.6%

Compound: CC(O)COc1ccc(OCc2ccccc2)cc1 (stereo not given)
- growth inhibition [1]: 34.6%
- growth inhibition [2]: 49.9%
- growth inhibition [3]: 10.2%
- growth inhibition [4]: 46.5%
- growth inhibition [5]: 33.9%

Compound: OCCN(/N=C\c1ccc2ccccc2c1)C1=NCCN1
- growth inhibition [1]: 6.25%
- growth inhibition [2]: -22.1%
- growth inhibition [3]: -28.2%
- growth inhibition [4]: -2.5%
- growth inhibition [5]: 5.2%

Compound: C=C1CCCC(C)(C)C1CC/C(C)=C/CC/C(C)=C/CO (stereo not given)
- growth inhibition [1]: -1.45%
- growth inhibition [2]: 12.7%
- growth inhibition [3]: 8.4%
- growth inhibition [4]: 8.75%
- growth inhibition [5]: 12.1%

Compound: CCCCCCCCCCCCCCCCOc1ccc(Sc2ccc([N+](=O)[O-])cc2)cc1
- growth inhibition [1]: 4.2%
- growth inhibition [2]: 35.6%
- growth inhibition [3]: -3.9%
- growth inhibition [4]: 13.6%
- growth inhibition [5]: 31.6%

Compound: CC(COCc1ccccc1)NCc1ccccc1 (stereo not given)
- growth inhibition [1]: -27.6%
- growth inhibition [2]: 9.3%
- growth inhibition [3]: -9.15%
- growth inhibition [4]: -3.35%
- growth inhibition [5]: 13.2%

Compound: CCOc1ccc(Nc2nc(C(Cl)(Cl)Cl)cc(C(Cl)(Cl)Cl)n2)cc1CN(CC)CC
- growth inhibition [1]: 99.1% (active)
- growth inhibition [2]: 99% (active)
- growth inhibition [3]: 98.1% (active)
- growth inhibition [4]: 98% (active)
- growth inhibition [5]: 98.8% (active)

Compound: COc1ccc(C(=O)C/C(=N\N(C(=O)c2ccc(OC)cc2)c2ccccc2)c2ccc(OC)cc2)cc1
- growth inhibition [1]: -24.8%
- growth inhibition [2]: 9.9%
- growth inhibition [3]: -21.1%
- growth inhibition [4]: -9.85%
- growth inhibition [5]: 6.5%

Compound: CCc1ccc(O[Si](C)(C)C)cc1
- growth inhibition [1]: 3.25%
- growth inhibition [2]: -15.6%
- growth inhibition [3]: -25.4%
- growth inhibition [4]: -21.9%
- growth inhibition [5]: -3.9%

Compound: CC(=O)Oc1c(C(=O)O)cccc1-c1ccccc1
- growth inhibition [1]: -7.1%
- growth inhibition [2]: 9.6%
- growth inhibition [3]: -15.8%
- growth inhibition [4]: 30%
- growth inhibition [5]: 4.95%

Compound: COc1ccc(-c2cc(O)cc(C)c2N)c(OC)c1OC
- growth inhibition [1]: 14.6%
- growth inhibition [2]: 17.4%
- growth inhibition [3]: 7.9%
- growth inhibition [4]: -3.45%
- growth inhibition [5]: 17.4%

Compound: N#CC1(NC(=O)N(CCCl)N=O)CCCCC1
- growth inhibition [1]: 1.25%
- growth inhibition [2]: -0.6%
- growth inhibition [3]: 5.65%
- growth inhibition [4]: 9.95%
- growth inhibition [5]: -27.9%

Compound: O=C(O)CCc1nc2c(n1Cc1ccccc1)C(=O)c1ccccc1C2=O
- growth inhibition [1]: 21.3%
- growth inhibition [2]: 43.3%
- growth inhibition [3]: 44.7%
- growth inhibition [4]: 41.1%
- growth inhibition [5]: 13%

Compound: CC(C)c1ccc2c(c1)CC[C@H]1[C@](C)(COCCC#N)CCC[C@]21C
- growth inhibition [1]: -28.2%
- growth inhibition [2]: -14.2%
- growth inhibition [3]: -63.1%
- growth inhibition [4]: -17.1%
- growth inhibition [5]: -30%

Compound: Cc1ccc(S(=O)(=O)C2c3nc4ccccc4cc3-c3nc4ccccc4nc32)cc1 (stereo not given)
- growth inhibition [1]: -13.2%
- growth inhibition [2]: -17.8%
- growth inhibition [3]: -81.8%
- growth inhibition [4]: 7.95%
- growth inhibition [5]: -14.9%

Compound: NC(=O)CC1(C(=O)O)c2ccccc2-c2ccccc21
- growth inhibition [1]: -14.2%
- growth inhibition [2]: 2.65%
- growth inhibition [3]: -7.55%
- growth inhibition [4]: 14.6%
- growth inhibition [5]: -3.95%

Compound: CCOC(=O)C(/C=N\C(=S)Nc1ccc(OCC)cc1)=C(/O)c1ccccc1
- growth inhibition [1]: -52.6%
- growth inhibition [2]: -26.6%
- growth inhibition [3]: -14.8%
- growth inhibition [4]: -30.2%
- growth inhibition [5]: 6.5%

Compound: O=[N+]([O-])c1ccc(/C(=C/c2ccc(F)cc2)S(=O)(=O)c2ccccc2)o1
- growth inhibition [1]: 19.4%
- growth inhibition [2]: 50.3%
- growth inhibition [3]: -0.65%
- growth inhibition [4]: 8.4%
- growth inhibition [5]: 39.4%

Compound: CN(C)C(=O)CCOc1ccccc1
- growth inhibition [1]: -12.6%
- growth inhibition [2]: -18.9%
- growth inhibition [3]: -56.3%
- growth inhibition [4]: -7.05%
- growth inhibition [5]: -7.2%

Compound: CC(=O)NC(Cc1ccccc1)C(=O)Nc1ccc(C)cc1 (stereo not given)
- growth inhibition [1]: 0.55%
- growth inhibition [2]: 15.8%
- growth inhibition [3]: 16.6%
- growth inhibition [4]: 11.4%
- growth inhibition [5]: 14.2%

Compound: COC(=O)C1=C(C)N(NC(N)=O)C2(N)N(NC(N)=O)C(C)=C(C(=O)OC)C12C(=O)OC (stereo not given)
- growth inhibition [1]: -31.2%
- growth inhibition [2]: -43.2%
- growth inhibition [3]: -9.7%
- growth inhibition [4]: -4%
- growth inhibition [5]: -26.4%

Compound: COc1ccccc1N=NC1=C2Nc3ccccc3N=C1N(c1ccccc1OC)C(=S)N2c1ccccc1C
- growth inhibition [1]: -11.3%
- growth inhibition [2]: -16.4%
- growth inhibition [3]: -11.5%
- growth inhibition [4]: -2.95%
- growth inhibition [5]: -30.4%

Compound: C/C(CC(=O)Nc1ccc(Cl)cc1)=N\NC(=O)C[n+]1ccccc1
- growth inhibition [1]: -17.6%
- growth inhibition [2]: 11.2%
- growth inhibition [3]: 16.6%
- growth inhibition [4]: -12.5%
- growth inhibition [5]: -8.6%

Compound: O=C(CCCCCC(=O)NO)NO
- growth inhibition [1]: -6.05%
- growth inhibition [2]: -7.2%
- growth inhibition [3]: -20.3%
- growth inhibition [4]: -9.4%
- growth inhibition [5]: -1.55%

Compound: COc1cc(C(=O)Nc2ccc(S(=O)(=O)Nc3nc(C)cc(C)n3)cc2)cc(OC)c1OC
- growth inhibition [1]: -21.9%
- growth inhibition [2]: -6.65%
- growth inhibition [3]: 10.7%
- growth inhibition [4]: -4.9%
- growth inhibition [5]: -10.4%

Source: PubChem BioAssay (NCI)
